Experimental findings from PubChem BioAssay (NCI) are described below.

The structures appear in SMILES notation. About 83,000 compounds went through this panel and 20% of them were active in at least one assay; those are over-represented in the sample as a whole.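 48-hour exposure, single concentration, 96-well plates; percent growth endpoint where 0 means no net growth. Active: below 10.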 A number with no mark means an inactive call. Calls of active or inactive are those of the source.

The subject of this assay is HL-60(TB) leukemia. Briefly: NCI-60 one-dose screen, 48 h (100 = growth as untreated, 0 = no growth, -100 = all killed). To be noted: 10 µM unless noted.
Regarding `N#CSCc1c(Cl)cccc1Cl`, the growth is 88.9%. The value for `O=C1Nc2ccccc2/C1=C/c1cn(C(=O)c2ccc(Cl)cc2)c2ccccc12` was 150%; that for `COc1cccc(CNc2nnc(C)c(C)n2)c1O` was 95.9%. With `Cc1cc(-c2cc(OC(=O)c3ccccc3)ccc2Cl)cc2nnc(Nc3ccc(OCCN4CCCC4)cc3)nc12` the figure was 116%; with `CC(O)c1cc[cH-]c1.[Fe+2].c1cc[cH-]c1` (stereo not given), 92.9%; with `O=C(Nc1cccc(Cn2c(=O)[nH]c3ccc(Oc4ncccn4)cc3c2=O)c1)c1cccc(F)c1`, 89.9%. Regarding `CCNc1ncnc2c1cnn2C1CCCO1` (stereo not given), the growth was 92.5%. The value for `CCN(CC)CCSCCN(CC)CC` was 100%; that for `CN=C1C=CC(=C(c2ccc(N(C)C)cc2)c2ccc(N(C)C)cc2)C=C1` was -1.23% (active); that for `CN(C)CCCNC(=O)c1cncnc1Nc1ccc(OCc2cccc(F)c2)c(Cl)c1` was -60.7% (active). With `O=C(Nc1ccc(F)cc1)Nc1ccc(CCO)cc1` the figure was 101%; with `COc1ccc2c(c1)O/C(=C/c1ccc(OCC(=O)Nc3ccc(S(N)(=O)=O)cc3)cc1)C2=O`, 89.5%; with `CCO/C=N/C1=C(C#N)C(c2ccc(Cl)cc2)c2sc3c(F)cccc3c2O1` (stereo not given), 56.2%. With `CS(=O)(=O)Nc1cc(-c2ccc3ncnc(Nc4ccc5[nH]ncc5c4)c3c2)cnc1Cl` the figure was 55.5%; with `COc1ccc(-c2cc(-c3ccc(Nc4nc(Nc5ccc(Cl)cc5)nc(Nc5ccc(Cl)cc5)n4)cc3)no2)cc1`, -43.5% (active). Turning to `CC(C)OC(=O)c1cc(NC(=S)OC(C)C)ccc1Cl`, the growth is 86.2%. The value for `Cn1c2ccc(Cl)cc2c2nn(C(=O)c3ccccc3)c(=O)nc21` was 113%; that for `O=[N+]([O-])c1ccc(-c2cc3c(Nc4ccc(OCc5cccc(Cl)c5)c(Cl)c4)ncnc3s2)cc1` was 44.2%. With `CN1CCN(CCCOc2ccc3nc(Nc4cc(Cl)cc(Cl)c4)ccc3c2)CC1` the figure was -39.2% (active); with `Cc1cc(C)c(C#N)c(SCC(=O)c2sc3c(C#N)c(C)cc(C)[n+]3c2[O-])n1`, -39.3% (active). With `Brc1cnc2[nH]cc(-c3nnc(-c4ccccc4)o3)c2c1` the figure was 94.5%; with `Cc1[nH]nc2c1C(c1cnn(C)c1)C(C#N)=C(N)O2` (stereo not given), 99.5%. Regarding `c1ccc(Nc2nc(Nc3ccccc3)nc(Nc3ccccc3)n2)cc1`, the growth was 63.8%.

As to `c1ccc(CN2COc3c(ccc4c3OCN(Cc3ccccc3)C4)C2)cc1`, the growth is -19% (active). The value for `COc1ccc(/C=C/C(=O)Nc2ccc(-c3nc4ccc(F)cc4s3)cc2)cc1` was 91.4%; that for `COc1cc(/C=C/C(=O)CC(=O)/C=C/c2ccc(OC(=O)C3C4CC5CC(C4)CC3C5)c(OC)c2)ccc1OC(=O)C1C2CC3CC(C2)CC1C3` (stereo not given) was 94%.

`COc1cc(/C=N/NC(=O)Cn2c(C(C)C)nc3ccccc32)ccc1O`: the growth was 85.2%. For `O=C1NC(=C(Cl)Cl)/C(=N/S(=O)(=O)NCCc2c[nH]c3ccccc23)N1`, the growth is 50.2%. As to `Cc1ccc2c(c1)C(=O)c1c-2c(OCCCN(C)C)nc2ccccc12`, the growth is 35%. The value for `CCOC(=O)c1cn2ncnc(Oc3ccc(NC(=O)NC4CC4)c(Cl)c3)c2c1C` was 83.5%.

Regarding `COc1ccc(C(=O)c2ccccc2CN2C(=O)c3ccccc3C2=O)cc1`, the growth was 103%. With `O=C(/C=C/C=C/c1c(C2CC2)nc2ccccc2c1-c1ccc(F)cc1)c1cccs1` the figure was -17.5% (active). With `CN1CCN(C(=S)S)CC1` the figure was 111%; with `COc1ccc(-c2nn(-c3cccc(NC(=O)Nc4cc(C(F)(F)F)cc(C(F)(F)F)c4)c3)cc2-c2ccncc2)cc1Cl`, -25.4% (active). Turning to `CNc1nc(C)c(-c2nc(Nc3cccc(S(N)(=O)=O)c3)ncc2F)s1`, the growth was -47.9% (active). With `C#CCO[C@H]1CC(CC#C)(CC#C)C(=O)[C@@H]2[C@H]1[C@H]1C[C@@H]3[C@@]4(C)CCC[C@@](C)(C(=O)OC)[C@@H]4CC[C@@]23C=C1C(C)C` the figure was 54.8%; with `COc1c(C)cnc(CSc2nc(-c3ccc(C)cc3)cn2-c2ccc(Cl)cc2)c1C`, 95.8%.

In the case of `O=C(NCCCl)NCCN1c2nc3ccccc3cc2Sc2cc3ccccc3nc21`, the growth is 24.3%. With `COc1cc(/C=C/c2cc(/C=C/c3ccc(O)c(OC)c3)n(C(=O)Nc3ccc(F)c(Cl)c3)n2)ccc1O` the figure was -28.9% (active); with `CN1CC(c2ccccc2)C(C(=O)c2ccc(Br)cc2)C12C(=O)Nc1ccccc12` (stereo not given), 99.8%.
